Compound activity (PubChem BioAssay)
TRb-SRC2 inh: disrupts binding of human TR beta to SRC2; P10828; TRbeta-SRC2 peptide binding, fluorescence polarization; receptor liganded with 1 µM T3; Potency, µM (top dose mostly 106 µM), for the others: top-dose activity change, negative = inhibition, most hits filed as inhibitors; 280,000 tested, 0.065% active;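 also: potency is read from the fitted curve at half-maximal effect; plate controls were bound peptide for no effect and peptide without receptor for full effect; nearly all actives have a fitted effect of over 50% in size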
Target sequence (P10828 whole entry, looked up): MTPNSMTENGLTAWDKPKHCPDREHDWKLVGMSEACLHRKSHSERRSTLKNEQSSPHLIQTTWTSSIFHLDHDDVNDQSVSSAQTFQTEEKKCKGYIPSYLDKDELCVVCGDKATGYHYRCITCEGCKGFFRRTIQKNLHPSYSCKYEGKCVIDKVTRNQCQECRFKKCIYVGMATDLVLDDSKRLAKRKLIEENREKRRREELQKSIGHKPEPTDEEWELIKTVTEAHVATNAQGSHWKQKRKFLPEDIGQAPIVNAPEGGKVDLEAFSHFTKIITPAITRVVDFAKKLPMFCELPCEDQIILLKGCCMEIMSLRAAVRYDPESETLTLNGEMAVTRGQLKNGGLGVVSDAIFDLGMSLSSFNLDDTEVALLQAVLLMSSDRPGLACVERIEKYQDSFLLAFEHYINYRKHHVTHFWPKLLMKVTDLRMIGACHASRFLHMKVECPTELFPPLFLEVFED
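Quantitative HTS by FP: 0.6 uM TRb LBD, 20 nM labeled SRC2 20-mer, 1 uM T3, 5% DMSO; 5 hr ambient incubation; % activity per concentration and potencies from concentration series.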
Tau fluor cs: counter-screen for tau fibril formation inhibitors; 280,000 tested, 0.93% active; tau K18 P301L Alexa594 fluorescence, heparin fibrillization; Potency, µM (top dose mostly 57.7 µM), for inactives: top-dose activity change, negative = decrease; AID 1463; also: potency is read from the fitted curve at half-maximal effect; nearly all actives have a fitted effect of over 55% in size
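Human K18 P301L tau (15 uM unlabeled plus 0.24 uM Alexa 594-labeled, final) in 100 mM sodium acetate pH 7 was mixed with compound and 20 uM heparin and incubated 6 hr at 37 C.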
TexasRed fluor: alters Texas Red total fluorescence, flagging assay interference; TRb/SRC2 Texas Red total fluorescence interference; Potency, µM (series often up to 106 µM), for inactives: top-dose fluorescence change, negative = quenching; 280,000 tested, 0.29% active; AID 1479; active = well fitted curve in either direction with a large enough effect; inconclusive = small, poorly fitted or top-dose-only effect; also: potency is read from the fitted curve at half-maximal effect
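Flags fluorescent or light-absorbing compounds by total fluorescence, S + 2P, at 555 nm excitation and 632 nm emission. Mixture: 20 nM Texas Red SRC2 peptide, 0.6 uM human TRb LBD, 1 uM T3, 5% DMSO; compound exposure 5 h at ambient temperature.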
PNC assembly inh: perinucleolar compartment assembly inhibition. activity change (PNC), negative = inhibition, % at 10 µM. PC3M PTB-GFP, PNC prevalence imaging, 16 h; active compounds read low. 140,000 tested, 3.1% active;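 active = readout at or below -70, meaning at least 70% loss of cells showing the perinucleolar compartment, a nuclear body marking cancer cells; inconclusive = readout between -30 and a set limit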;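 also: plate controls were DMSO wells for no effect and camptothecin positive control wells for full effect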
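Compounds are pinned in duplicate onto adhered PC3M cells stably expressing GFP-tagged PTB and incubated 16 h at 37 C. Cells are then fixed, nuclei stained with Hoechst, and PNC-positive cells counted.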
Tau fibril FP: blocks human tau fibril formation measured by polarization. 280,000 tested, 0.39% active. K18 P301L tau heparin fibrillization, Alexa594 FP, 6 h. P10636. Potency, µM (series often up to 57.7 µM), for the others: at the top dose activity, negative = inhibition, hits mostly inhibitors; also: potency is read from the fitted curve at half-maximal effect; nearly all actives have a fitted effect of over 55% in size
Target sequence (P10636 561-689 P618L limits assumed): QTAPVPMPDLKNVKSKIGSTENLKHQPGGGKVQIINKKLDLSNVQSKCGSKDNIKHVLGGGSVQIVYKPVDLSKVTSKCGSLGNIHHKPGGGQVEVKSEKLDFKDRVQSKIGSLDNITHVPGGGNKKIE
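Heparin (20 uM) drove fibril formation of recombinant tau K18 P301L, 15 uM unlabeled with 0.24 uM Alexa 594 label, for 6 hr at 37 C in 100 mM sodium acetate pH 7. Fluorescence polarization (555/632 nm) read 1 hr after 30 uM ThT.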
Tau ThT inhib: blocks human tau fibril formation measured by thioflavin T; P10636; recombinant tau K18 P301L, heparin-induced fibrillization, ThT fluorescence; Potency, µM (titrated, usually from 57.4 µM), for the others: at the highest dose activity, negative = inhibition, hits mostly inhibitors; 270,000 tested, 2.1% active; also: potency is read from the fitted curve at half-maximal effect; nearly all actives have a fitted effect of over 55% in size
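ThT emission at 510 nm, taken 1 hr after adding 30 uM dye, quantifies aggregates formed when 20 uM heparin acts on human tau K18 P301L for 6 hr at 37 C.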
Starred values were filed as active, the others as inactive; ? = inconclusive; nt = no result given; [ ] = another dose, or the depositor's remark. A selection: hits, their analogues and other compounds. The true share with any hit is near 4.6%. Unless noted, calls follow the shape of the dose curve; as a rule, active = well fitted curve in the direction sought with a large enough effect; inconclusive = small, poorly fitted or top-dose-only effect, or another doubt; inactive = no such curve, though single readings can be large; an effect the other way counts as inactive or inconclusive. Unless noted, % is scaled to controls: 0 for no effect and ±100 for the full control effect.

SMILES | TRb-SRC2 inh | Tau fluor cs | TexasRed fluor | PNC assembly inh | Tau fibril FP | Tau ThT inhib
COc1ccc(NC(=O)CSc2nc3ccncc3[nH]2)c(OC)c1 | 1.5% | -4.8% | 0.2% | nt | -9.8% | -12.0%
O=C(COC(=O)c1cc(-c2ccccc2)nc2ccccc12)c1ccc(Br)cc1 | -2.0% | -19.3% | 3.7% | nt | ? | -5.8%
COc1ccc(N/C=C/C(=O)c2sc(-c3ccccc3)nc2C)cc1 | -5.3% | ? | -5.4% | 14.1 | 8.4% | 2.51µM*
O=C(Nc1ccc(F)cc1)C(=O)c1c(O)[nH]c2ccc([N+](=O)[O-])cc12 | -5.5% | -27.3% | -4.7% | nt | 2.0% | 15.8µM*
NC(=O)C1C(c2ccccc2)=C1c1ccccc1 | -2.6% | -4.1% | 1.8% | -126.5* | -1.9% | -6.9%
COc1ccc(/C=C2\CCn3c2nc2cc(C(=O)O)ccc2c3=O)cc1O | ? | -6.4% | 0.316µM*[quencher] | -96.1* | 7.1% | -2.9%
CCOCCCNC(=O)/C(C#N)=C/c1cc(OC)c(O)c([N+](=O)[O-])c1 | -12.6% | -10.8% | -1.2% | nt | 9.9% | 14.1µM*
CC(C)CCSc1cc(NCCO)c([N+](=O)[O-])c2nonc12 | -5.2% | -29.8% | -7.4% | nt | 2.0% | ?
CN(C)S(=O)(=O)c1ccc2[nH]cc(/C=C/c3nc4ccccc4c(=O)n3-c3ccccc3)c2c1 | -13.4% | -13.4% | 2.7% | -80.1* | -14.0% | 10.4%
COC(=O)Cc1c(C)c2ccc(OCC(C)=O)c(C)c2oc1=O | -7.5% | 2.8% | 1.0% | -25.9 | 4.0% | 2.3%
Cc1cc(N2CCN(C)CC2)nc2ccc(NC(=O)c3cccnc3Cl)cc12 | -2.7% | -16.6% | -3.7% | 4.8 | -5.1% | ?
CCOC(=O)c1ccc(N2N=C(C)/C(=C/C=C/c3ccco3)C2=O)cc1 | 5.1% | ? | -28.9% | 29.0 | ? | 3.16µM*
O=C(N=Nc1c(O)[nH]c2ccc([N+](=O)[O-])cc12)c1ccccc1Cl | -3.6% | -24.9% | 0.9% | nt | 11.9% | ?
CC(C)(C)n1nnnc1C(c1ccc(C(F)(F)F)cc1)N(Cc1ccc(F)cc1)Cc1ccco1 (stereo not drawn) | 7.3% | -5.2% | -1.1% | -118.9* | 4.7% | -3.3%
Cc1cccc(NS(=O)(=O)c2cc(NC(=O)CC(=O)c3ccc([N+](=O)[O-])cc3)ccc2C)c1 | -8.0% | 7.94µM*[quencher] | -4.4% | nt | -6.1% | ?
O=C(Nc1ccc2c(c1)OCCO2)c1cccc2nc3ccccc3nc12 | -6.7% | ? | -6.3% | 52.0 | 4.8% | 4.47µM*
COc1ccc(OCCn2c(=O)sc3ccccc32)cc1 | -6.3% | -21.6% | -4.4% | nt | -3.3% | -14.8%
COc1ccc(C(=S)N2CCN(c3cccc(Cl)c3)CC2)cc1 | -3.8% | ? | 0.7% | nt | -6.5% | -16.4%
NC(=O)c1c(NC(=O)c2cccs2)sc2c1CCCCCC2 | -0.5% | -18.2% | -3.3% | -28.2 | 0.6% | -11.7%
CC(=O)c1cccc(Nc2nc(-c3cccc(C)c3)nc3ccccc23)c1 | -1.2% | 2.82µM*[quencher] | -0.1% | nt | 7.08µM* | -7.7%
O=C(Nc1sc2c(c1C(=O)Nc1cccc(Cl)c1)CCCC2)c1cccs1 | -2.7% | -17.3% | 3.2% | nt | ? | 11.2µM*
NC(=O)C1CCN(C2=C(NS(=O)(=O)c3ccccc3)C(=O)c3ccccc3C2=O)CC1 | 1.6% | -26.8% | -4.3% | nt | 4.8% | ?
CCN(CC)C(=O)CSc1nc2ccccc2c(=O)n1-c1cccc(OC)c1 | -9.2% | -8.1% | -0.6% | -9.0 | 0.1% | -13.5%
O=C1/C(=C/c2cccs2)Sc2ccccc21 | -7.0% | -20.5% | -3.6% | ? | -9.6% | ?
CC1(C)c2ccccc2N2CCC(=O)NC21/C=C/c1ccco1 (stereo not drawn) | ? | -10.7% | 44.7µM*[fluorescent] | 0.2 | -3.6% | ?
NC(=O)c1ccc(N2CCN(c3ncc(C(F)(F)F)cc3Cl)CC2)cc1 | -4.1% | -16.0% | -1.7% | nt | -1.0% | ?
c1ccc([C@H]2NCCc3c2[nH]c2ccccc32)cc1 | -0.5%[11.2 µM] | -10.1%[11.6 µM] | -6.0%[11.2 µM] | nt | 9.8%[11.6 µM] | -7.4%[11.5 µM]
